SMN2 splice up = SMN2 splice variant enhancement. HEK293 SMN2-luciferase splicing reporter, luminescence, 30-36 h. Potency, µM (top dose mostly 46.1 µM), without a hit: top-dose activity change, positive = activation, usual class: activators. hit rate 2.8% among 210,000. AID 1458; further: % of control where 0% means no effect; nearly all actives have a fitted effect of over 55% in size
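HEK293 cells carry an SMN2 […]–luciferase reporter in which exon 7 inclusion puts luciferase in frame. Cells were plated 10-12 h before compound addition, then incubated 30-36 h at 37C. ONE-Glo luminescence was read; sodium butyrate at 4.5 mM final served as control.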
NPC1 promoter act = activates the NPC1 promoter. Huh7 NPC1 promoter luciferase reporter, 24 h. Potency, µM (doses to about 9.22 µM), for the others: top-dose activation, usual class: activators. hit rate 2.4% among 320,000. AID 485313; further: % of control where 0% means no effect; nearly all actives have a fitted effect of over 60% in size
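Huh7 cells stably carrying NPC1 promoter–luciferase, plated in Opti-MEM with 10% FBS for 2 h, were exposed to compound in DMSO for 24 h at 37 °C; luciferase reagent was added for 10 min and luminescence read.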
ELG1 genotoxic = genotoxicity induction in ELG1-luciferase HEK293T cells. HEK293T ELG1-luciferase reporter, luminescence, 16 h. Potency, µM (top dose mostly 46 µM), for inactives: top-dose activity change, positive = activation, most hits filed as activators. hit rate 1.3% among 330,000. AID 504466; further: % of control where 0% means no effect; nearly all actives have a fitted effect of over 60% in size
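Step 1: seed 2,000 HEK293T ELG1-luciferase cells per well. Step 2: add compound or DMSO, incubate 16 hr at 37 °C. Step 3: ONE-Glo, 30 min at room temperature, read luminescence.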
ELG1 repair inh = ELG1-dependent DNA repair inhibition | hit rate 2.3% among 330,000 | AID 504467 | HEK293T ELG1-luciferase reporter, luminescence, 16 h; DNA damage induced by 5-fluorouridine | Potency, µM (titrated, usually from 46.1 µM), for the others: at the top dose activity change, negative = inhibition, hits mostly inhibitors; further: on the % scale 0 is the no-effect control and ±100 the full control effect; nearly all actives have a fitted effect of over 55% in size
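5-Fluorouridine DNA damage + compound/DMSO, 2,000 cells/well, 16 h, 37 °C/5% CO2. ONE-Glo, 30 min RT, luminescence. Readout = decrease in reporter signal.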
FLuc modulator = inhibits or activates purified firefly luciferase, miR-21 counter-screen; P08659; purified FLuc, Km substrates, luminescence inhibition; Potency, µM (series often up to 57.5 µM), inactives show at the top dose activity change, negative = inhibition, most hits filed as inhibitors; hit rate 6.9% among 360,000; AID 588342;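 further: plate controls were vehicle for no effect and reference inhibitor for full effect; nearly all actives have a fitted effect of over 55% in size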
Target sequence (P08659 whole entry, looked up): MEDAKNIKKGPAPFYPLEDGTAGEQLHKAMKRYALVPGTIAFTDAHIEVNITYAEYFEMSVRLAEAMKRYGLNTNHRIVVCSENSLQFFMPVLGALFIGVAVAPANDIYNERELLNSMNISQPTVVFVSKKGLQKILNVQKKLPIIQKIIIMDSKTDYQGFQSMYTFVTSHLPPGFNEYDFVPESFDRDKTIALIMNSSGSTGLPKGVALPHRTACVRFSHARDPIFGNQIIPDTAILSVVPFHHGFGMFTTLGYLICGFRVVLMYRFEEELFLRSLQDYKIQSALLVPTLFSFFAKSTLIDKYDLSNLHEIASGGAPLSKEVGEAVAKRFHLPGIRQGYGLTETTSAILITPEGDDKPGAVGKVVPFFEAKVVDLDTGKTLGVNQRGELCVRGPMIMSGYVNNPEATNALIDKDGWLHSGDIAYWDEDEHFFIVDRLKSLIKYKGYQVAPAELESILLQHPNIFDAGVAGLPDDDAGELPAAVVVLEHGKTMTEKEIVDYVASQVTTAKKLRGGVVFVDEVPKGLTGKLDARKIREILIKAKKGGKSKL
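Purified P. pyralis luciferase, 10 nM final, with Km-level 10 uM D-luciferin and 10 uM ATP in 50 mM Tris acetate pH 7.5, 10 mM Mg acetate, 0.01% Tween-20, 0.05% BSA; 6-point qHTS titration about 60 µM downward; luminescence read.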
Rab9 prom act = Rab9 promoter activation. Huh7 Rab9 promoter-luciferase reporter, luminescence, 24 h. Potency, µM (doses to about 9.22 µM), for the others: top-dose activation, negative = inhibition, most hits filed as activators. hit rate 2.8% among 320,000; further: % of control where 0% means no effect; nearly all actives have a fitted effect of over 60% in size
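Steps: seed 1500 Huh7 Rab9-luc cells per well, rest 2 h at 37 °C; add compound in DMSO; incubate 24 h; add luciferase reagent, 10 min ambient; read luminescence.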
The depositor's hits bear a star; u = inconclusive; x = no result given. Shown are actives, neighbours in structure and some others; about 9.2% of the full set was active somewhere. The call rests on the fitted dose curve; in most records, active means well fitted curve in the direction sought with a large enough effect; inconclusive means small, poorly fitted or top-dose-only effect, or another doubt; inactive means no such curve, though single readings can be large; an effect the other way counts as inactive or inconclusive. Potency means the concentration at half of the fitted maximal effect.

SMILES | SMN2 splice up | NPC1 promoter act | ELG1 genotoxic | ELG1 repair inh | FLuc modulator | Rab9 prom act
COc1ccc2c(c1)Cc1sc(NC(=O)c3ccco3)nc1-2 | 11.2µM* | 2µM* | 12.8% | u | 3.38µM* | 1.78µM*
O=C(NCC1CCCCC1)c1cc(S(=O)(=O)N2CCOCC2)ccc1F | x | 0.3% | -0.4% | 6.9% | x | -10.5%
Cn1ccnc1SCc1ccc([N+](=O)[O-])cc1 | 5.4% | 1.1% | 0.2% | 11.8% | -4.3% | 0.8%
CC1CN(C(=O)CSc2nnc(C3CCCCC3)n2N)CC(C)O1 (configuration not stated) | x | x | -0.7% | 1.4% | x | x
CCOc1ccc2nc(N3CCCC(C(=O)Nc4cc(Cl)c(OC)cc4OC)C3)sc2c1 (configuration not stated) | u | x | x | x | 2.69µM* | x
COC(=O)c1ccc(NC(=O)N2CCN(c3nnc(C)c4c(C)n(-c5ccccc5)nc34)CC2)cc1 | x | x | x | x | -7.6% | x
Cc1sc(NC(=O)c2ccco2)c(CN2CCN(c3ccccn3)CC2)c1C | x | 8.3% | 4.1% | u | 6.01µM* | 9.9%
COCCNc1nnc(SCC(=O)Nc2cc(-c3ccccc3)nn2-c2ccccc2)s1 | 22.7% | -2.0% | -3.6% | 20.6µM* | u | -1.2%
COc1ccc(N/C=C/C(=O)c2ccccc2)cc1 | x | 0.316µM* | 0.411µM* | u | 0.12µM* | 0.126µM*
CCOC(=O)c1c(S(=O)(=O)NCC(=O)N2CCN(c3ccccc3)CC2)c(C)n(C)c1C | x | 0.1% | -2.9% | 13.3% | 0.5% | 3.0%
Cc1ccc(Cl)cc1N1CCN(C(=O)c2c(C)oc3ncnc(N4CCCCC4)c23)CC1 | x | x | x | x | -8.6% | x
CC(C)(C)OC(=O)N/N=C\c1ccc(OC(=O)c2ccco2)cc1 | u | u | u | u | 2.0% | 3.98µM*
Cc1ccc(CNS(=O)(=O)c2ccc3c(c2)n(C)c(=O)c(=O)n3C)cc1 | 5.2% | -3.0% | -1.8% | -0.5% | -0.8% | -4.7%
O=C(/C=C/Nc1ccccc1)c1ccc(Oc2ncccn2)cc1 | u | 1.41µM* | u | u | 2.13µM* | 2.24µM*
N=c1c2c(n(Cc3ccc(Cl)cc3)c3c1CCC3)CCC2 | -43.2% | -22.7% | -12.5% | 2.91µM* | -1.0% | -26.4%
O=C(Nc1ccc2c(c1)ncn2-c1ccccc1)c1ccco1 | 12.6µM* | u | u | u | 8.49µM* | u
CCSc1nnc(NC(=O)C2CCN(S(=O)(=O)c3c(C)c(C)cc(C)c3C)CC2)s1 | -4.0% | -5.8% | -0.5% | -9.6% | -0.8% | -3.0%
CSc1cccc(-n2cc(-c3ccc4c(c3)OCO4)[nH]c2=O)c1 | u | 4.8% | u | u | 21.3µM* | u
Cn1cc(C(=O)N/N=C/C(Br)=C\c2ccccc2)ccc1=O | 14.6% | -7.4% | 14.5% | -0.2% | u | 11.4%
Cc1ccnc(NC(=O)C2CCN(S(=O)(=O)c3ccc4c(c3)CC(C)N4C(=O)C3CCC3)CC2)c1 (configuration not stated) | x | -2.8% | -18.0% | 9.2µM* | 1.4% | -0.1%
O=C(Nc1ccccc1N1CCOCC1)c1ccc2ccccc2c1 | x | 8.0% | -4.4% | -1.5% | 10.7µM* | 3.3%
CC(C)c1ccc(NC(=O)c2cc(S(=O)(=O)N(C)C3CCCCC3)ccc2F)cc1 | x | x | x | x | 1.9% | x
CC(=O)c1cc2c(cc1NC(=O)C1CN(C(C)=O)c3ccccc3O1)OCO2 (configuration not stated) | x | x | -3.6% | u | x | x
Cc1noc(C)c1COC(=O)CCCc1nc2ccccc2s1 | 15.7% | 1.0% | 2.9% | 6.1% | -5.9% | 7.3%
O=C(NCCCn1ccnc1)c1ccc(N2CCCCCC2)c([N+](=O)[O-])c1 | -59.1% | 12.1% | -3.1% | 9.2µM* | -10.0% | 3.3%
SMILES | SMN2 splice up | NPC1 promoter act | ELG1 genotoxic | ELG1 repair inh | FLuc modulator | Rab9 prom act
Cc1ccc(S(=O)(=O)C2(C(=O)N3CCN(c4ccccc4F)CC3)CC2)cc1 | x | -3.9% | 0.9% | -1.2% | 1.9% | -0.2%
Nc1nn(-c2cccc(F)n2)cc1-c1ccc(Cl)cc1 | 17.8µM* | 2.51µM* | 1.16µM* | u | 0.953µM* | 0.447µM*
Cc1c(NC(=O)c2ccc(Cl)cc2)cc(C(C)C)c(O)c1S(=O)(=O)c1ccccc1 | 15.8µM* | x | x | x | u | x
CC(C)(C)NCc1cccn1-c1sc2c(c1C#N)CCCC2 | -16.4% | 0.1% | -5.3% | -17.6% | 1.5% | 0.2%
O=C1C(C2=NC(C(=O)O)C3C(=O)N(c4ccc(Cl)cc4)C(=O)C23)=C(O)c2ccccc21 (configuration not stated) | -2.7% | -3.7% | 2.8% | 9.1% | 6.75µM* | 9.7%
Cc1cccc(C)c1NC(=O)C1(N2C(=O)CC2c2ccccc2)CCCCC1 (configuration not stated) | 0.3% | 1.6% | -5.4% | 3.2% | 1.3% | -1.3%
COc1cccc(CNC(=O)c2cccc(NC(=O)c3nsc4ccccc34)c2)c1 | x | x | x | x | 6.75µM* | x
CC(=O)Nc1ccccc1C(=O)C(=O)Nc1ccccc1 | u | u | 1.9% | u | 2.1% | u
CC(C)Oc1ccc(CNC(=O)C2CCCN(S(=O)(=O)c3ccc4c(ccn4C)c3)C2)cc1 (configuration not stated) | x | x | x | x | -3.9% | x
CC(C)C[C@@H](CO)N1CCN(Cc2cccnc2)CCC1=O | x | 1.1% | -0.4% | u | 4.8% | 0.2%
O=C1C2=C(Nc3ccccc3SC2c2ccc(C(F)(F)F)cc2)c2ccccc21 (configuration not stated) | -73.8% | x | x | x | 2.7% | x
COc1cccc(NC(=O)COC(=O)c2nc3nccc(C)n3n2)c1 | -3.1% | -4.7% | 2.9% | 27.4% | 4.4% | -2.9%
O=[N+]([O-])c1nn(-c2ccc3c(c2)OCCO3)n(O)c1=NCCC1=CCCCC1 | u | u | u | u | u | 3.55µM*
COc1ccc(CCNC(=O)CN2C(=O)NC3(CCOc4ccccc43)C2=O)cc1 (configuration not stated) | x | -5.4% | 2.6% | 10.2% | 0.5% | -8.6%
CO/N=C/c1cc([N+](=O)[O-])ccc1Sc1ccc(C)cc1 | -9.5% | 0.4% | -0.9% | 6.2% | -0.8% | -10.8%
C/C(=N/NS(=O)(=O)c1ccc(Cl)cc1)c1cccc(NC(=O)c2ccncc2)c1 | x | -3.7% | -2.1% | 3.1% | -16.7% | 0.5%
Cc1ccc(C)c(CN2C(=O)c3ccccc3S(=O)c3ccc(C(=O)NCCC4=CCCCC4)cc32)c1 (configuration not stated) | 3.7% | x | x | x | -0.8% | x
Cc1ccc(Cl)c(Cn2cnc3c(cnn3C(C)(C)C)c2=O)c1F | x | -3.8% | -1.4% | -0.4% | u | -4.4%
Cc1cc(NC(=O)c2sccc2C)n(-c2cccc(Cl)c2)n1 | -3.3% | 2.1% | 3.0% | u | 26.9µM* | 3.1%

From PubChem
